Data on 37 compounds can be found in PubChem BioAssay (Tox21).

Values joined by “and” are separate entries in the source; they are usually repeats but may differ in a detail not shown here. Equal values may be shown once. Inconclusive results are not listed. A structure can be active in one record and inactive in another. Active and inactive are the calls of the source. Calls follow the shape of the dose curve; as a rule, active = well fitted curve in the direction sought with a large enough effect in the repeat runs; inconclusive = weak or mixed curves; inactive = no such curve, though single readings can be large; an effect the other way counts as inactive or inconclusive. Starred links: 1 amine or outer side, 2 acyl side, 3 side chain; linkers in the order of their positions; H or OH if unused. Positions of bridges follow the written chain, without caps; N, C: chain ends. Non-standard residues stand in square brackets, D forms with d. Residues, ends and D or L forms follow the SMILES beside them. Chains are numbered I, II in the order given. Actinocin(9to1) = Cc1c2oc3c(C)ccc(C(=O)[*:1])c3nc-2c(C(=O)[*:2])c(N)c1=O; NMeV = CN[C@H](C(=O)O)C(C)C; Sar = CNCC(=O)O
% is scaled to controls: 0 for no effect and ±100 for the full control effect; potency is read from the fitted curve at half-maximal effect.

One assay is described as follows: qHTS RealTime-Glo MT Cell Viability Assay in HepG2 cells - 8 hour (AID 1224873). Also: nearly all actives have a fitted effect of over 55% in size. To be noted: RealTime-Glo luminescence; series mostly up to 76.8 µM. The procedure, abridged:
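Real-time viability: cells seeded at 600 per well together with NanoLuc and cell-permeant prosubstrate, compounds added after 5 h incubation. Luminescence tracked at 0, 8, 16, 24, 32 and 40 h of exposure.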
A general note: qHTS replaces the single test concentration by a dilution series.
`CC(C)(C)NCC(O)c1cc(O)cc(O)c1` (centres undefined): the Potency result was “inactive”.
Still for that read-out and setting: the figure for `Cc1c2oc3c(C)ccc(C(=O)N[C@@H]4C(=O)N[C@H](C(C)C)C(=O)N5CCC[C@H]5C(=O)N(C)CC(=O)N(C)[C@@H](C(C)C)C(=O)O[C@@H]4C)c3nc-2c(C(=O)N[C@@H]2C(=O)N[C@H](C(C)C)C(=O)N3CCC[C@H]3C(=O)N(C)CC(=O)N(C)[C@@H](C(C)C)C(=O)O[C@@H]2C)c(N)c1=O` (I: T[dV]P[Sar][NMeV] / II: T[dV]P[Sar][NMeV]; ester I:1-I:C, II:1-II:C; linker I:N-II:N via Actinocin(9to1)) is 9.5 µM (active) and 10.7 µM (active); for `C#CC(C)(CC)OC(=O)c1ccccc1C(=O)O` (centres undefined) it is “inactive”.
Still for that read-out and setting: as for `CC(C)(C)NCC(O)COc1ccccc1OCC1CCCO1` (centres undefined), the entry is “inactive”; as for `COc1ccc(Cc2cnc(N)nc2N)cc1OC`, “inactive”; as for `C=CS(=O)(=O)O`, “inactive”.
Still for that read-out and setting: as for `CC(=O)C1=C(C)[C@@H]2C[C@@]3(C1)[C@H](C)CC[C@H]3C2(C)C`, the entry is “inactive”; as for `O=S(=O)(O)c1ccc2nc(-c3ccccc3)[nH]c2c1`, “inactive”; as for `Cc1scc2c1N(C(=O)CN1CCN(C)CC1)c1ccccc1NC2=O`, “inactive”.
As to `COC(c1ccccc1)(c1ccccc1)[C@H](Oc1nc(C)cc(C)n1)C(=O)O`, the Potency result was “inactive”.
Same read-out and setting: the entry for `OCCN1CCNCC1` is “inactive”; for `C1COC(NC(C2CC2)C2CC2)=N1` it is “inactive”.
As for `Cc1cc(OCCOCC[N+](C)(C)Cc2ccccc2)ccc1C(C)(C)CC(C)(C)C`, the Potency is 21.7 µM (active) and 23.9 µM (active).
On to `CC(=O)CC(=O)Nc1ccc2[nH]c(=O)[nH]c2c1`, for which the Potency entry was “inactive”.
On the same count and under the same terms, as for `CCN(CC)C(=O)Nc1ccc(OCC(O)CNC(C)(C)C)c(C(C)=O)c1` (centres undefined), the entry is “inactive”; as for `CCCOC(=O)c1cc(O)c(O)c(O)c1`, “inactive”; as for `CN1C(=O)c2ccc([N+](=O)[O-])cc2C1=O`, “inactive”.
Still for that read-out and setting: the entry for `CC(C)(C)c1ccccc1` is “inactive”.
Same read-out and setting: as for `Nc1nc2ccccc2[nH]1`, the entry is “inactive”; as for `c1ccc2c(c1)CCCC2C1=NCCN1` (centres undefined), “inactive”; as for `O=C(Cl)c1cccc(C(=O)Cl)c1`, “inactive”.
As for `CCc1cc(C(C)(C)C)c(O)c(C(C)(C)C)c1`, the Potency entry is “inactive”.
Same read-out and setting: as for `CC[C@@H](N)CO`, the entry is “inactive”.
On the same count and under the same terms, the figure for `Cc1ccc(-c2cc(C(F)(F)F)nn2-c2ccc(S(N)(=O)=O)cc2)cc1` is 48.8 µM (active) and 49 µM (active) and inactive.
Same read-out and setting: as for `CCCCCCCCCCCCCC[P+](CCCC)(CCCC)CCCC`, the figure is 38.7 µM (active) and 17.4 µM (active); as for `CCC(CO)(CO)COCC(CC)(CO)CO`, “inactive”.
On to `Nc1cc(S(=O)(=O)O)cc2cc(S(=O)(=O)O)cc(O)c12`, for which the Potency result was “inactive”.
On the same count and under the same terms, the entry for `O=C(O)Cn1cnnn1` is “inactive”; for `Oc1ccc(Cl)cc1Cc1cc(Cl)ccc1O` it is “inactive”; for `c1cnc2cc3c(cc2n1)C1CNCC3C1` it is “inactive”.
Still for that read-out and setting: as for `C=C(C)C(=O)O`, the entry is “inactive”; as for `CCN(CC)CCOc1ccc(/C(=C(\Cl)c2ccccc2)c2ccccc2)cc1`, 31.6 µM (active).
On to `NCCCCCC(=O)O`, for which the Potency result is “inactive”.
Consider `CC(C)CCOC(=O)c1ccc(N(C)C)cc1`, for which the Potency entry was “inactive”.
On the same count and under the same terms, the entry for `CCN(CC)c1ccc2c(C)cc(=O)oc2c1` is “inactive”; for `CCCNC(C)C(=O)Nc1ccccc1C` (centres undefined) it is “inactive”; for `CCOC(=O)C(C)C(C)=O` (centres undefined) it is “inactive”.

The next assay is described as follows: qHTS RealTime-Glo MT Cell Viability Assay in HEK293 cells - 40 hour (AID 1224874). Also: nearly all actives have a fitted effect of over 50% in size. The conditions noted are these: RealTime-Glo luminescence; max response: stronger effect = lower value. The procedure, abridged: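 600 cells/well were plated with the nonlytic NanoLuc/prosubstrate reagent, pre-incubated 5 h, then given 23 nL of compound in DMSO. Incubation at 37 C for 40 h, with luminescence from viable-cell-reduced substrate read repeatedly from 0 h.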
As to `CC(C)(C)NCC(O)c1cc(O)cc(O)c1` (centres undefined), the max response is 4.94% (inactive).
For the compound `Cc1c2oc3c(C)ccc(C(=O)N[C@@H]4C(=O)N[C@H](C(C)C)C(=O)N5CCC[C@H]5C(=O)N(C)CC(=O)N(C)[C@@H](C(C)C)C(=O)O[C@@H]4C)c3nc-2c(C(=O)N[C@@H]2C(=O)N[C@H](C(C)C)C(=O)N3CCC[C@H]3C(=O)N(C)CC(=O)N(C)[C@@H](C(C)C)C(=O)O[C@@H]2C)c(N)c1=O` (I: T[dV]P[Sar][NMeV] / II: T[dV]P[Sar][NMeV]; ester I:1-I:C, II:1-II:C; linker I:N-II:N via Actinocin(9to1)), the Potency is 8.5 nM (active) and 16.9 nM (active).
As to `C#CC(C)(CC)OC(=O)c1ccccc1C(=O)O` (centres undefined), the max response was 0.788% (inactive).
On the same count and under the same terms, the figure for `CC(C)(C)NCC(O)COc1ccccc1OCC1CCCO1` (centres undefined) is 0.952% (inactive); for `COc1ccc(Cc2cnc(N)nc2N)cc1OC` it is 0.446% (inactive).
As to `C=CS(=O)(=O)O`, the max response is 2.23% (inactive).
As for `CC(=O)C1=C(C)[C@@H]2C[C@@]3(C1)[C@H](C)CC[C@H]3C2(C)C`, the max response is -1.5% (inactive) and -2.44% (inactive).
As to `O=S(=O)(O)c1ccc2nc(-c3ccccc3)[nH]c2c1`, the max response is 4.15% (inactive) and 2.95% (inactive).
With `Cc1scc2c1N(C(=O)CN1CCN(C)CC1)c1ccccc1NC2=O`, the max response was 1.2% (inactive).
Still for that read-out and setting: the figure for `COC(c1ccccc1)(c1ccccc1)[C@H](Oc1nc(C)cc(C)n1)C(=O)O` is -3.67% (inactive).
With `OCCN1CCNCC1`, the Potency was 7.9 µM (active).
With `C1COC(NC(C2CC2)C2CC2)=N1`, the max response was 5.02% (inactive).
In the case of `Cc1cc(OCCOCC[N+](C)(C)Cc2ccccc2)ccc1C(C)(C)CC(C)(C)C`, the Potency is 9.71 µM (active) and 6.01 µM (active).
As to `CC(=O)CC(=O)Nc1ccc2[nH]c(=O)[nH]c2c1`, the max response is -1.76% (inactive).
The same measure, in the same setting: as for `CCN(CC)C(=O)Nc1ccc(OCC(O)CNC(C)(C)C)c(C(C)=O)c1` (centres undefined), the figure is 1.66% (inactive).
For `CCCOC(=O)c1cc(O)c(O)c(O)c1`, the Potency is 48.7 µM (active) and 38.9 µM (active).
Consider `CN1C(=O)c2ccc([N+](=O)[O-])cc2C1=O`, for which the max response is 0.763% (inactive).
Still for that read-out and setting: as for `CC(C)(C)c1ccccc1`, the figure is 0.372% (inactive).
As to `Nc1nc2ccccc2[nH]1`, the max response is 0.0562% (inactive) and 7.05% (inactive).
For `c1ccc2c(c1)CCCC2C1=NCCN1` (centres undefined), the max response was 3.27% (inactive).
Still for that read-out and setting: as for `O=C(Cl)c1cccc(C(=O)Cl)c1`, the figure is 7.93% (inactive) and 0.091% (inactive).
The same measure, in the same setting: the figure for `CCc1cc(C(C)(C)C)c(O)c(C(C)(C)C)c1` is 1.58% (inactive) and -10.1% (inactive); for `CC[C@@H](N)CO` it is -8.2% (inactive).
`Cc1ccc(-c2cc(C(F)(F)F)nn2-c2ccc(S(N)(=O)=O)cc2)cc1`: the Potency was 21.8 µM (active) and 30.9 µM (active).
The same measure, in the same setting: as for `CCCCCCCCCCCCCC[P+](CCCC)(CCCC)CCCC`, the figure is 137 nM (active) and 174 nM (active).
For the compound `CCC(CO)(CO)COCC(CC)(CO)CO`, the max response was -1.05% (inactive).
Same read-out and setting: the figure for `Nc1cc(S(=O)(=O)O)cc2cc(S(=O)(=O)O)cc(O)c12` is -12.9% (inactive).
Same read-out and setting: the figure for `O=C(O)Cn1cnnn1` is 0.0865% (inactive).
Regarding `Oc1ccc(Cl)cc1Cc1cc(Cl)ccc1O`, the Potency was 17.7 µM (active) and 43.6 µM (active) and 16.9 µM (active).
With `c1cnc2cc3c(cc2n1)C1CNCC3C1`, the max response was 11% (inactive).
On the same count and under the same terms, as for `C=C(C)C(=O)O`, the figure is -0.401% (inactive) and 9.57% (inactive).
In the case of `CCN(CC)CCOc1ccc(/C(=C(\Cl)c2ccccc2)c2ccccc2)cc1`, the Potency was 12.6 µM (active) and 19 µM (active).
With `NCCCCCC(=O)O`, the max response is -0.0726% (inactive).
On the same count and under the same terms, the figure for `CC(C)CCOC(=O)c1ccc(N(C)C)cc1` is 3.04% (inactive).
In the case of `CCN(CC)c1ccc2c(C)cc(=O)oc2c1`, the Potency was 39.2 µM (active).
For `CCCNC(C)C(=O)Nc1ccccc1C` (centres undefined), the max response is -3.34% (inactive).
As for `CCOC(=O)C(C)C(C)=O` (centres undefined), the max response was -0.314% (inactive).
